Measured values reported in PubChem BioAssay AID504444 (National Center for Advancing Translational Sciences (NCATS), 2011).
In all, about 360,000 compounds went through this assay and about 7,500 (2.1%) were called active. Another 20% or so got no clear call; they are omitted. The call rests on the fitted dose curve; in most records, active means well fitted inhibition curve with a large enough effect; inconclusive means small, poorly fitted or top-dose-only effect, or effect the other way; inactive means flat fitted curve, though single readings scatter. The list comes from a sample in which actives are over-represented; it also holds similar structures and randomly drawn compounds. A call without a number means that no potency is given here.
Potency means the concentration at half of the fitted maximal effect.

Test: Nrf2 qHTS screen for inhibitors; further: nearly all actives have a fitted effect of over 60% in size
Conditions: A549 ARE-Fluc reporter, luciferase luminescence, 18-24 h; series mostly up to 46 µM
Method in brief: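 Concentration-response testing used A549 ARE_Fluc cells at 5000 cells/well. Following an 18-24 h compound incubation, viability was read by fluorescence (Ex 405/Em 525) and luciferase output by luminescence.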
With `CCOc1ccc2oc(=O)cc(CN3CCN(C(=O)c4ccc(F)cc4)CC3)c2c1` the Potency was “inactive”. With `CCOC(=O)c1c(-c2ccccc2)oc2ccc(OCC(N)=O)cc12` the Potency was “inactive”. With `Oc1ccc(/C=C/c2c(F)cccc2F)c2cccnc12` the Potency was “inactive”. With `CC1Sc2ccc(C(=O)NCc3ccccc3Cl)cc2NC1=O` (stereo not drawn) the Potency was “inactive”. In the case of `O=C(Nc1nnc(-c2ccco2)o1)c1ccc(S(=O)(=O)N2CCOCC2)cc1`, the Potency is reported as “inactive”. In the case of `CCN(CC)c1nc(C#N)nc(OC)n1`, the Potency is reported as “inactive”. In the case of `CCN(CC)c1ccc(NC(=O)CN2C(=O)c3cccnc3Oc3ccc(Cl)cc32)c(C)c1`, the Potency is reported as “inactive”. For `Cc1cccc(NS(=O)(=O)c2ccc([N+](=O)[O-])cc2)n1`, the Potency was “inactive”. With `CCOc1ccc(N(CC(=O)NC2CCCCCC2)S(=O)(=O)c2c(C)[nH]c(=O)[nH]c2=O)cc1` the Potency was “inactive”. With `O=C(c1ccccc1F)N1CCC(c2nc3c(nnn3Cc3cccc(F)c3)c(=O)[nH]2)CC1` the Potency was “inactive”. For `Cc1ccc(CNC(=O)C2CCCN(S(C)(=O)=O)C2)cc1` (stereo not drawn), the Potency was “inactive”. For `S=C(Nc1cccc(Cl)c1)Nc1ccc2c(c1)OCCO2`, the Potency was “inactive”. In the case of `Cc1ccccc1-c1ccc(Nc2ccc(C(=O)N3CCOCC3)cc2)nn1`, the Potency is reported as “inactive”. For `Cc1cc(=O)[nH]c(SCc2cccc(F)c2)n1`, the Potency was “inactive”. For `CCCCOc1ccc(C(=O)Nc2cccc(-c3nc4ccccc4o3)c2C)cc1`, the Potency was “inactive”. With `CCOc1ccc(CNC(=O)C2CCN(c3nnc(-n4cccc4CNc4ccc(C)cc4)s3)CC2)cc1OC` the Potency was “inactive”. With `COC(=O)Cc1c(-c2[nH]c3ccccc3c2CC(=O)OC)[nH]c2ccccc12` the Potency was “inactive”. With `C=CCC[C@@H](Cc1ccc(F)cc1)C(=O)O[C@H](CNC(=O)[C@H](CC=C)CC(=O)N(CCO)Cc1ccccc1)c1ccccc1` the Potency was 18.4 µM (active). For `CCOc1ccc(/C=C(/C#N)c2nnc(N3CCOCC3)n2-c2ccccc2)cc1OC`, the Potency was “inactive”. In the case of `CCOc1cc(N2CCOCC2)c(OCC)cc1NC(=O)COc1cccc2cccnc12`, the Potency is reported as 20.6 µM (active). In the case of `Cc1ccc(C)c(Cn2c(C)c(CNCc3ccc(F)cc3)c(C(=O)O)c2C)c1`, the Potency is reported as “inactive”. In the case of `FC(F)(F)c1ccc(-c2cccc3c2C2CC3CCN2Cc2ccccc2)cc1` (stereo not drawn), the Potency is reported as “inactive”. For `Cc1nc2ccccc2c(C(=O)O)c1-c1ccccn1`, the Potency was “inactive”. For `O=C(Cc1ccc(NC(=O)C2CCCN(C(=O)CCc3ccccc3)C2)cc1)Nc1ccc(C(=O)N2CCOCC2)cc1` (stereo not drawn), the Potency was “inactive”. For `COc1ccc(C2=Nn3c(nnc3-c3ccccc3OC)SC2)cc1OC1CCCC1`, the Potency was 16.4 µM (active). In the case of `Cc1ccc(-c2nc(CS(=O)(=O)CC(=O)NCc3ccccc3Cl)c(C)o2)cc1`, the Potency is reported as “inactive”. For `CN(C)C(=O)CCc1ccc2c3c([nH]c2c1)[C@]1(CCc2ccccc2)[C@@H](C(=O)N2CCCCC2)C[C@H](CC(=O)NCCC2=CCCCC2)C(=O)N1CC3`, the Potency was “inactive”. In the case of `CC(=O)NC(c1cccs1)c1cc(Br)c2cccnc2c1O` (stereo not drawn), the Potency is reported as “inactive”. With `CCS(=O)(=O)N1CCCC(C(=O)NCc2ccc(C)cc2)C1` (stereo not drawn) the Potency was “inactive”. For `Cc1cc2c(cc1C)NC1(C[C@H]3CCC(=O)N4CC[C@@H](C1)[C@@H]34)C(=NC(C)(C)CC(C)(C)C)N2` (stereo partly drawn), the Potency was “inactive”. For `CCCCn1c(SCC(=O)N2CCC(C(=O)OCC)CC2)nc2cc(S(N)(=O)=O)ccc21`, the Potency was “inactive”. In the case of `Cc1cc(Br)ccc1NC(=O)c1sc2ncn(CC(=O)N3CCN(c4ccccn4)CC3)c(=O)c2c1C`, the Potency is reported as 18.4 µM (active). In the case of `Cc1ccc(-n2cnc3ncnc(-c4ccccc4)c32)cc1`, the Potency is reported as “inactive”. In the case of `CN(C)C(=S)N=c1ssc(=S)n1Cc1ccco1`, the Potency is reported as “inactive”. In the case of `CCCc1nc2c(c(=O)c3ccccc3n2C)c(=O)n1-c1cc(C)cc(C)c1`, the Potency is reported as “inactive”. For `Cc1ccc(-c2csc(NC(=O)c3cnccn3)n2)cc1C`, the Potency was “inactive”. With `O=C(COc1ccccc1F)NNC(=O)c1cc(Br)ccc1Cl` the Potency was “inactive”. With `Cc1cc(N)n(-c2ccc(S(=O)(=O)N3CCCC3)cc2[N+](=O)[O-])n1` the Potency was “inactive”. In the case of `NC(=S)NN=C1CCCC(C(F)(F)F)C1` (stereo not drawn), the Potency is reported as “inactive”. With `C=CCNC(=O)c1ccc2nc(-c3ccco3)c(-c3ccco3)nc2c1` the Potency was “inactive”. In the case of `O=C(CN1C(=O)c2ccccc2S1(=O)=O)N1CCc2ccccc21`, the Potency is reported as 4.11 µM (active). In the case of `CN(C)C(=O)CCc1ccc2c3c([nH]c2c1)[C@]1(C)[C@@H](C(=O)N2CCCCC2)C[C@H](CC(=O)NCCC2=CCCCC2)C(=O)N1CC3`, the Potency is reported as “inactive”. With `COc1cccc(CN2CCc3nc(SCC(=O)Nc4ccccc4)[nH]c(=O)c3C2)c1` the Potency was “inactive”. For `C=CCN1C=C(C(=O)c2ccccc2)C(=O)CC1`, the Potency was “inactive”. With `CCOc1ccc(CNC(=O)CCc2c(C)nn(-c3ccc(N4CCCCC4)nn3)c2C)cc1` the Potency was “inactive”. With `Cc1ccccc1Nc1nn2c(=O)c3ccc(C(=O)NCCc4ccc(Cl)cc4)cc3nc2s1` the Potency was “inactive”. In the case of `CCOC(=O)c1ccccc1C(=O)N1CCOCCOCCOCC1`, the Potency is reported as “inactive”. For `Cc1ccc(Nc2c(-c3ccc(C)cc3)nc3cnccn23)cc1`, the activity change, negative = inhibition was -2.28% [at 9.27 µM] (inactive). With `O=C1C=C(c2ccnc3cc(Cl)ccc23)C[C@@H](c2ccc3c(c2)OCO3)C1` the Potency was 9.2 µM (active). With `COc1cc2c(C(=O)O)c(C)n(C)c2c2ccccc12` the Potency was “inactive”. With `CC(=O)Nc1ccc(S(=O)(=O)Nc2nc(-c3ccc(C(C)(C)C)cc3)cs2)cc1` the Potency was “inactive”. For `O=C(Nc1cccc(S(=O)(=O)Nc2ccc(Cl)cc2)c1)c1ccc2c(c1)OCCO2`, the Potency was 10.3 µM (active). For `CC1CCN(S(=O)(=O)c2ccc(NC(=O)C3CC(=O)N(c4ccccc4)C3)cc2)CC1` (stereo not drawn), the Potency was 6.51 µM (active). In the case of `O=S(=O)(c1ccccc1)c1nc(-c2ccccc2F)oc1NCc1cccnc1`, the Potency is reported as “inactive”. For `CC1CN(C(=O)N2CCC(C(=O)NCc3cccs3)CC2)c2ccccc2O1` (stereo not drawn), the Potency was “inactive”. In the case of `COc1ccc2ccccc2c1/C=N/NC(=O)c1cc(C)[nH]n1`, the Potency is reported as “inactive”. In the case of `Cc1ccc(NC(=O)C2CC(=O)N(c3ccc4c(c3)OCCO4)C2)cc1S(=O)(=O)N1CCCCCC1` (stereo not drawn), the Potency is reported as 5.8 µM (active). With `O=C(O)c1ccccc1/C=N/Nc1ccc(S(=O)(=O)Nc2ccc(Cl)cc2)cc1[N+](=O)[O-]` the Potency was “inactive”. With `CCn1c(C(=O)Nc2cc(Cl)ccc2C)cc2sc(Cl)cc21` the Potency was “inactive”. In the case of `CCc1ccccc1OCC(=O)Nc1ccc(C)c(S(=O)(=O)N2CCCCCC2)c1`, the Potency is reported as 25.9 µM (active). In the case of `CCOC(=O)c1ccc(N2C(=O)c3n[nH]c(-c4ccco4)c3C2c2ccc(O)cc2)cc1` (stereo not drawn), the Potency is reported as “inactive”. With `Cc1ccc(-n2c(=O)c3cccnc3n2CC(=O)Nc2ccccc2C(F)(F)F)cc1C` the Potency was “inactive”. For `COc1ccc(-c2c(-c3cc(OC)cc(OC)c3)n(C)c3ccc(-c4ccn[nH]4)cc23)cc1`, the Potency was 11.6 µM (active).
